From PubChem BioAssay AID485284 (NMMLSC, 2010)
Potency and affinity values are given separately.

Test: inhibitors of CD8+ T cell–vesicle binding, dose response, mouse 2C CD8+ T cells, flow cytometry (AID 485284);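 further: drosophila derived vesicles carrying Ld MHC with QL9 peptide plus B7-1 and ICAM-1; vesicle binding seen as anti-B7-1 PE fluorescence on CD8 gated cells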
Details: 2C mouse CD8+ T cell-exosome binding; at 45 µM (top of the series)

Row | SMILES | binding remaining, % of control [%]
1 | Cc1c(Cl)cccc1NC(=O)c1cc(C2CC2)on1 | 86
2 | COc1ccc(NC(=O)Cc2ccc(C)c(C)c2)cc1S(=O)(=O)N1CCCCC1 | 32.4
3 | COc1ccc(NC(=O)CN2CCN(S(=O)(=O)c3ccc(Cl)cc3)CC2)cc1 | 79.2
4 | CCOC(=O)C1(CC2CCCCO2)CCN(S(=O)(=O)c2ccc(C)s2)CC1 (centres undefined) | 105
5 | Cc1ccc(S(=O)(=O)Nc2c3ccccc3nc(=O)n2-c2ccccc2)cc1 | 71.8
6 | CC(Sc1nc2ccccc2[nH]1)C(=O)NC1CCCCC1C (centres undefined) | 87.9
7 | COc1ccc(CNC(=O)c2cccnc2SC)cc1OC | 132
8 | CC(C)C(C(=O)NC1=NCCS1)c1ccc(Cl)cc1 (centres undefined) | 31.2
9 | CN(C)S(=O)(=O)c1ccc(C(=O)NCCc2ccco2)cc1 | 128
10 | CNCc1cn2cc(Cl)ccc2n1 | 125
11 | COc1ccc([C@H]2CC(=O)C=C(c3ccc4c5c(cccc35)CC4)C2)cc1 | 119
12 | CCC(C)S(=O)(=O)c1snnc1C (centres undefined) | 164
13 | Cc1cccc(C(=O)OCC(=O)NN2C(=O)NC3(CCC(C)CC3)C2=O)c1O (centres undefined) | 209
14 | O=C(Cc1cccs1)Nc1cc(S(=O)(=O)N2CCCCC2)ccc1Cl | 121
15 | CCCCN(C(=O)CCCc1nc2ccccc2s1)c1c(N)n(CC(C)C)c(=O)[nH]c1=O | 187
16 | CCOc1ccc(S(=O)(=O)N2CCC(C(=O)Nc3cc(S(C)(=O)=O)ccc3Cl)CC2)cc1 | 106
17 | CC1CCCN(CC(=O)NC(=O)NC2CCCCC2)C1 (centres undefined) | 109

Row | SMILES | binding remaining, % of control [%]
18 | CCCc1nnc(NC(=O)c2ccc(S(=O)(=O)N(C)c3ccccc3OC)cc2)s1 | 142
19 | Cc1ccsc1C(=O)OCC(=O)N1CCN(c2ccccc2)CC1 | 129
20 | CC1CCN(S(=O)(=O)Cc2ccccc2Cl)CC1 | 118
21 | CCN(Cc1ccccc1)C(=O)c1ccc(C)c(S(=O)(=O)N2CCCCC2)c1 | 92.8
22 | Cc1cc(=O)oc2c3c(cc(OCC(=O)NCc4ccncc4)c12)OC(C)(C)CC3 | 119
23 | CN(C)S(=O)(=O)c1cccc(-n2sc3ccccc3c2=O)c1 | 73.9
24 | COc1ccc(S(=O)(=O)N2CCCC2C(=O)Nc2ccc(C(C)=O)cc2)cc1 (centres undefined) | 91.8
25 | COc1ccc(CNC(=O)COC(=O)CCN2C(=O)C3CC=CCC3C2=O)cc1OC (centres undefined) | 190
26 | CC(C)(C)NC(=O)COc1ccc(CNCc2ccccn2)cc1 | 120
27 | Cc1ccc2c(Cl)cc(Cl)c(OCC(=O)OCC(=O)Nc3ccc(C#N)cc3)c2n1 | 141
28 | COc1ccccc1NS(=O)(=O)c1cc(NC(=O)CNC(=O)c2cc(C)cc(C)c2)ccc1C | 40.9
29 | COc1ccc(C(=O)NNC(=O)CSc2nnnn2C)cc1 | 181
30 | O=C(CN1C(=O)NC2(CCCCCC2)C1=O)N1CCN(c2ccc(F)cc2)CC1 | 110
31 | O=C1CC(c2nc3ccccc3[nH]2)CN1Cc1ccccc1 (centres undefined) | 207
32 | CCCCN1C(=O)NC(NC(=O)C2CC2)(C(F)(F)F)C1=O (centres undefined) | 136
33 | COc1ccc2c(c1)-c1c(sn(-c3ccc(OC)c(OC)c3)c1=S)C(C)(C)N2 | 116
34 | CCOC(=O)N1CCN(C(=O)c2ccc(CS(=O)Cc3ccc(C)cc3)o2)CC1 (centres undefined) | 44.7
